The text below walks through data of US20150359843, “P53 ACTIVATING PEPTIDES” (Agency for Science, Technology and Research, published 2015).

The target in experiment [1] is p53 wt-Δ22 (C-terminal truncated, lacking 372-393) (UniProt P04637 P04637:1-371). Nature of the experiment: pulldown; 36 nM RE. To be noted: tags: none (CosmoBio PURE IVT); chain copies: 4 inferred; dsDNA, one strand shown.
The next experiment concerns the target p53 wt-FL (UniProt P04637 P04637:1-393). The experiment can be described thus: pulldown; 36 nM RE; 17-fold when p53 amount doubled. Particulars: tags: none (CosmoBio PURE IVT); chain copies: 4 inferred; dsDNA, one strand shown.

Chain of p53 wt-Δ22 (C-terminal truncated, lacking 372-393) (P04637 1-371, stated change not applied, one chain of several): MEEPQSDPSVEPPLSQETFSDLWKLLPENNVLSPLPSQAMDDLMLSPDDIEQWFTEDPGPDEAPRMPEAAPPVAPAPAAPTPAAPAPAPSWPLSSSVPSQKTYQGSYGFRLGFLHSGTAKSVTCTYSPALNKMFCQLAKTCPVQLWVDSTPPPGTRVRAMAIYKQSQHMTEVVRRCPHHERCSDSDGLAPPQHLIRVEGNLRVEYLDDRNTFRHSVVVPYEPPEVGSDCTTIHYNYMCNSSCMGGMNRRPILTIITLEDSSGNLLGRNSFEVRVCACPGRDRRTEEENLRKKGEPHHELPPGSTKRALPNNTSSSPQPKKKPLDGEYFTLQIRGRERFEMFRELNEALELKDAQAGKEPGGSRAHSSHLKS
Chain of p53 wt-FL (P04637 whole entry, one chain of several): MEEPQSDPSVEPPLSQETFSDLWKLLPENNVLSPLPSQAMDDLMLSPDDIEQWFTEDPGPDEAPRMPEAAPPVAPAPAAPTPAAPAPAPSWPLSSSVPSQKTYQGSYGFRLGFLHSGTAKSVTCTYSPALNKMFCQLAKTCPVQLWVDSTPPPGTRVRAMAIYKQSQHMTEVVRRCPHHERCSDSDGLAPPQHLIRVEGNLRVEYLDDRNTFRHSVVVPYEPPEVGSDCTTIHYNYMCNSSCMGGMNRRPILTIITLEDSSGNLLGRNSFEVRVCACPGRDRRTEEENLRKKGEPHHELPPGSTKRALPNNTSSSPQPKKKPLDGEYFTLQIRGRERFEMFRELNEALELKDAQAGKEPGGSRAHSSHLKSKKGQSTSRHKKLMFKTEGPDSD

CTTGGGAACAAGGGCATGAGCTTGTCTGGGCT had a binding signal in experiment [1] of around 3 fold over control DNA. The sequence CGCGCCTGCAAGTCCTGACTTGTCCGCGGC had a binding signal with p53 wt-FL of around 2.8 fold over control DNA.
